{
  "source": "PubChem BioAssay (NCI)",
  "note": "The panel holds about 83,000 compounds, 20% with a hit somewhere; the sample as a whole holds those more often.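 Assay: single dose, 48 h. Readout: percent growth (0 = no net growth; negative = cell death). Active: <10.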 A number with no mark means an inactive call. Activity calls are given as the source filed them.",
  "data": [
    {"test_system": "NCI-H23 lung", "assay": "NCI-60 one-dose screen, 48 h (100 = growth as untreated, 0 = no growth, -100 = all killed)", "conditions": "10 µM unless noted", "values": [
      {"compound": "N#C/C(=C1C=C/C(=N/O)C(Cl)=C/1)c1ccc(Cl)cc1", "growth": "104%"},
      {"compound": "c1coc(CNc2ccnc(Nc3ccc(OCCN4CCCCC4)cc3)n2)c1", "growth": "86.7%"},
      {"compound": "C=C1CCC2C(C)(CO)C(O)CCC2(C)C1C/C=C1/C(=O)OCC1O/C=C/c1ccccc1", "note": "(stereo not drawn)", "growth": "87.7%"},
      {"compound": "C=C(C)[C@@H]1CC[C@]2(C(=O)N3CCNCC3)CC[C@]3(C)[C@H](CC[C@@H]4[C@@]5(C)C/C(=C/c6ccncc6)C(=O)C(C)(C)[C@@H]5CC[C@]43C)[C@@H]12", "growth": "103%"},
      {"compound": "CCOC(=O)C1C(=O)C=C(c2ccc(OC)cc2)CC1c1sc(N(C)Cc2ccccc2)nc1Cl", "note": "(stereo not drawn)", "growth": "77.7%"},
      {"compound": "COc1cc(/C=C/C(=O)/C=C/c2cc(OC)c3c(c2)OCO3)cc2c1OCO2", "growth": "80.5%"},
      {"compound": "C[n+]1c(/C=C/c2c(O)ccc3ccccc23)ccc2ccccc21", "growth": "37.2%"},
      {"compound": "CCN(CC)CCC(CNc1c2ccc(Cl)cc2nc2ccc(OC)cc12)c1ccccc1", "note": "(stereo not drawn)", "growth": "34.1%"},
      {"compound": "C=C1CC2(OC1=O)C(=O)N(CCCN1C(=O)C3(CC(=C)C(=O)O3)c3ccccc31)c1ccccc12", "note": "(stereo not drawn)", "growth": "57.6%"},
      {"compound": "CN(CCCCCl)P(=O)(OCc1ccc([N+](=O)[O-])o1)C(F)(F)C[C@H](NC(=O)CNC(=O)c1ccc(N=[N+]=[N-])cc1)C(=O)NCCc1ccc(O)cc1", "note": "(stereo partly drawn)", "growth": "99.4%"},
      {"compound": "COc1ccc(C(=O)N2NC(=O)/C(=C/c3ccc(Br)cc3)N=C2c2ccccc2)cc1", "growth": "93.8%"},
      {"compound": "N#Cc1c(-c2ccccc2)cc(-c2ccccc2)n(CC(=O)NO)c1=O", "growth": "53.1%"},
      {"compound": "COc1ccc(Nc2ncccc2C(=O)NCc2cn(Cc3cccc(Oc4ccccc4)c3)nn2)c(OC)c1", "growth": "37.5%"},
      {"compound": "N/C(=N\\S(=O)(=O)c1ccccc1)Nc1nc2ccccc2s1", "growth": "87.9%"},
      {"compound": "O=S(=O)(NCCCNc1nccc(-n2ccc3cccnc32)n1)c1cccc(C(F)(F)F)c1", "growth": "108%"},
      {"compound": "COc1cc(NC(N)=NCCC(C)(C)Oc2ccc(C(F)(F)F)cc2)ncc1C#N", "growth": "1.1% (active)"},
      {"compound": "COc1ccc2c(c1)[nH]c(=O)c1c3cc(OC)ccc3cn21", "growth": "41.4%"},
      {"compound": "FC(F)(F)c1cccc(-c2cn3c(ccc4ccccc43)n2)c1", "growth": "79.3%"},
      {"compound": "COc1ccc(CN2CCc3c(Sc4ccccc4)nc(N)nc3C2=O)c(OC)c1", "growth": "49%"},
      {"compound": "COc1ccc(Nc2ncccc2C(=O)NCc2cn(Cc3cccc(Oc4ccccc4)c3)nn2)cc1", "growth": "54.6%"},
      {"compound": "CCN(CC)CCC(CNc1ccnc2cc(Cl)ccc12)c1ccc(Cl)cc1", "note": "(stereo not drawn)", "growth": "48.6%"},
      {"compound": "Cc1ccc(S(=O)(=O)C2=C3C(=C(c4ccccc4)c4ccccc43)CN(S(=O)(=O)c3ccc(C)cc3)C2)cc1", "growth": "47.1%"},
      {"compound": "O=C1C(Cl)=C(Nc2ccccn2)C(=O)c2ccccc21", "growth": "40.5%"},
      {"compound": "COc1cc(/C=C/C(=O)N2CCN(C(=O)/C=C/c3cc(OC)c(OC)c(OC)c3)CC2)cc(OC)c1OC", "growth": "104%"},
      {"compound": "c1ccc(-c2nnc(-c3ccccn3)s2)nc1", "growth": "79.6%"},
      {"compound": "Cc1c(C(=O)/C=C/c2csc3ccccc23)[n+](=O)c2ccccc2n1[O-]", "growth": "44.4%"},
      {"compound": "O=C(NCCNc1nccc(-n2ccc3cccnc32)n1)c1ccc(C(F)(F)F)cc1", "growth": "105%"},
      {"compound": "C=C(C)[C@@H]1C[C@@H]2Cc3cc(Cl)ccc3N1O2", "growth": "99.8%"},
      {"compound": "O=S(=O)(CC(O)(c1ccccc1)c1ccccc1)CC(O)(c1ccccc1)c1ccccc1", "growth": "88.3%"},
      {"compound": "NC1=NC(SCc2ccccc2CCl)c2ncn(Cc3ccccc3CCl)c2N1", "note": "(stereo not drawn)", "growth": "70.8%"},
      {"compound": "C=C[C@@H]1C[C@@H]2Cc3c(C)cc(C)cc3N1O2", "growth": "95%"},
      {"compound": "COc1cc(/C=N\\NC(=O)CN2CCN(c3cc4c(cc3F)c(=O)c(C(=O)N/N=C/c3cc(OC)c(OC)c(OC)c3)cn4C3CC3)CC2)cc(OC)c1OC", "growth": "-36.4% (active)"},
      {"compound": "Fc1ccc(-c2nc(-c3nc4ncccc4[nH]3)cc3c2[nH]c2ccccc23)cc1F", "growth": "67.2%"},
      {"compound": "COc1cc(-c2nc(-c3nc4ccc(Cl)cc4[nH]3)cc3c2[nH]c2ccccc23)cc(OC)c1OC", "growth": "71.5%"},
      {"compound": "C=C(C)[C@@H]1C[C@@H]2Cc3ccc(Cl)c(C)c3N1O2", "growth": "97.4%"},
      {"compound": "CCCCCCCCC(C)OC(=O)c1nn(C(C)=O)c2ccccc12", "note": "(stereo not drawn)", "growth": "89.3%"},
      {"compound": "COc1cc(/C(C#N)=C/c2ccc3c(c2OC)OCO3)cc2c1OCO2", "growth": "30.9%"},
      {"compound": "CC12CCC3C4(C)COC(c5ccco5)OC4CCC3(C)C1CC(C1=CCOC1=O)O2", "note": "(stereo not drawn)", "growth": "103%"},
      {"compound": "C=C1CCC2C3(C)COC(c4ccc(N(C)C)cc4)OC3CCC2(C)C1C/C=C1/C(=O)OCC1O", "note": "(stereo not drawn)", "growth": "66.4%"}
    ]},
    {"test_system": "NCI-H226 lung", "assay": "NCI-60 one-dose screen, 48 h (100 = growth as untreated, 0 = no growth, -100 = all killed)", "conditions": "10 µM unless noted", "values": [
      {"compound": "N#C/C(=C1C=C/C(=N/O)C(Cl)=C/1)c1ccc(Cl)cc1", "growth": "71.5%"},
      {"compound": "c1coc(CNc2ccnc(Nc3ccc(OCCN4CCCCC4)cc3)n2)c1", "growth": "68.1%"},
      {"compound": "C=C1CCC2C(C)(CO)C(O)CCC2(C)C1C/C=C1/C(=O)OCC1O/C=C/c1ccccc1", "note": "(stereo not drawn)", "growth": "83.7%"},
      {"compound": "C=C(C)[C@@H]1CC[C@]2(C(=O)N3CCNCC3)CC[C@]3(C)[C@H](CC[C@@H]4[C@@]5(C)C/C(=C/c6ccncc6)C(=O)C(C)(C)[C@@H]5CC[C@]43C)[C@@H]12", "growth": "95.7%"},
      {"compound": "CCOC(=O)C1C(=O)C=C(c2ccc(OC)cc2)CC1c1sc(N(C)Cc2ccccc2)nc1Cl", "note": "(stereo not drawn)", "growth": "82.6%"},
      {"compound": "COc1cc(/C=C/C(=O)/C=C/c2cc(OC)c3c(c2)OCO3)cc2c1OCO2", "growth": "78.8%"},
      {"compound": "C[n+]1c(/C=C/c2c(O)ccc3ccccc23)ccc2ccccc21", "growth": "47.5%"},
      {"compound": "CCN(CC)CCC(CNc1c2ccc(Cl)cc2nc2ccc(OC)cc12)c1ccccc1", "note": "(stereo not drawn)", "growth": "13.9%"},
      {"compound": "C=C1CC2(OC1=O)C(=O)N(CCCN1C(=O)C3(CC(=C)C(=O)O3)c3ccccc31)c1ccccc12", "note": "(stereo not drawn)", "growth": "78.7%"},
      {"compound": "CN(CCCCCl)P(=O)(OCc1ccc([N+](=O)[O-])o1)C(F)(F)C[C@H](NC(=O)CNC(=O)c1ccc(N=[N+]=[N-])cc1)C(=O)NCCc1ccc(O)cc1", "note": "(stereo partly drawn)", "growth": "105%"},
      {"compound": "COc1ccc(C(=O)N2NC(=O)/C(=C/c3ccc(Br)cc3)N=C2c2ccccc2)cc1", "growth": "95.1%"},
      {"compound": "N#Cc1c(-c2ccccc2)cc(-c2ccccc2)n(CC(=O)NO)c1=O", "growth": "38.9%"},
      {"compound": "COc1ccc(Nc2ncccc2C(=O)NCc2cn(Cc3cccc(Oc4ccccc4)c3)nn2)c(OC)c1", "growth": "73.5%"},
      {"compound": "N/C(=N\\S(=O)(=O)c1ccccc1)Nc1nc2ccccc2s1", "growth": "76.7%"},
      {"compound": "O=S(=O)(NCCCNc1nccc(-n2ccc3cccnc32)n1)c1cccc(C(F)(F)F)c1", "growth": "104%"},
      {"compound": "COc1cc(NC(N)=NCCC(C)(C)Oc2ccc(C(F)(F)F)cc2)ncc1C#N", "growth": "60.3%"},
      {"compound": "COc1ccc2c(c1)[nH]c(=O)c1c3cc(OC)ccc3cn21", "growth": "30.1%"},
      {"compound": "FC(F)(F)c1cccc(-c2cn3c(ccc4ccccc43)n2)c1", "growth": "94.6%"},
      {"compound": "COc1ccc(CN2CCc3c(Sc4ccccc4)nc(N)nc3C2=O)c(OC)c1", "growth": "67.6%"},
      {"compound": "COc1ccc(Nc2ncccc2C(=O)NCc2cn(Cc3cccc(Oc4ccccc4)c3)nn2)cc1", "growth": "71.7%"},
      {"compound": "CCN(CC)CCC(CNc1ccnc2cc(Cl)ccc12)c1ccc(Cl)cc1", "note": "(stereo not drawn)", "growth": "14.4%"},
      {"compound": "Cc1ccc(S(=O)(=O)C2=C3C(=C(c4ccccc4)c4ccccc43)CN(S(=O)(=O)c3ccc(C)cc3)C2)cc1", "growth": "79.1%"},
      {"compound": "O=C1C(Cl)=C(Nc2ccccn2)C(=O)c2ccccc21", "growth": "94.1%"},
      {"compound": "COc1cc(/C=C/C(=O)N2CCN(C(=O)/C=C/c3cc(OC)c(OC)c(OC)c3)CC2)cc(OC)c1OC", "growth": "100%"},
      {"compound": "c1ccc(-c2nnc(-c3ccccn3)s2)nc1", "growth": "96.8%"},
      {"compound": "Cc1c(C(=O)/C=C/c2csc3ccccc23)[n+](=O)c2ccccc2n1[O-]", "growth": "78.1%"},
      {"compound": "O=C(NCCNc1nccc(-n2ccc3cccnc32)n1)c1ccc(C(F)(F)F)cc1", "growth": "97.7%"},
      {"compound": "C=C(C)[C@@H]1C[C@@H]2Cc3cc(Cl)ccc3N1O2", "growth": "101%"},
      {"compound": "O=S(=O)(CC(O)(c1ccccc1)c1ccccc1)CC(O)(c1ccccc1)c1ccccc1", "growth": "84.1%"},
      {"compound": "NC1=NC(SCc2ccccc2CCl)c2ncn(Cc3ccccc3CCl)c2N1", "note": "(stereo not drawn)", "growth": "60.2%"},
      {"compound": "C=C[C@@H]1C[C@@H]2Cc3c(C)cc(C)cc3N1O2", "growth": "95.5%"},
      {"compound": "COc1cc(/C=N\\NC(=O)CN2CCN(c3cc4c(cc3F)c(=O)c(C(=O)N/N=C/c3cc(OC)c(OC)c(OC)c3)cn4C3CC3)CC2)cc(OC)c1OC", "growth": "-64.7% (active)"},
      {"compound": "Fc1ccc(-c2nc(-c3nc4ncccc4[nH]3)cc3c2[nH]c2ccccc23)cc1F", "growth": "88.5%"},
      {"compound": "COc1cc(-c2nc(-c3nc4ccc(Cl)cc4[nH]3)cc3c2[nH]c2ccccc23)cc(OC)c1OC", "growth": "73.2%"},
      {"compound": "C=C(C)[C@@H]1C[C@@H]2Cc3ccc(Cl)c(C)c3N1O2", "growth": "107%"},
      {"compound": "CCCCCCCCC(C)OC(=O)c1nn(C(C)=O)c2ccccc12", "note": "(stereo not drawn)", "growth": "105%"},
      {"compound": "COc1cc(/C(C#N)=C/c2ccc3c(c2OC)OCO3)cc2c1OCO2", "growth": "89.9%"},
      {"compound": "CC12CCC3C4(C)COC(c5ccco5)OC4CCC3(C)C1CC(C1=CCOC1=O)O2", "note": "(stereo not drawn)", "growth": "101%"},
      {"compound": "C=C1CCC2C3(C)COC(c4ccc(N(C)C)cc4)OC3CCC2(C)C1C/C=C1/C(=O)OCC1O", "note": "(stereo not drawn)", "growth": "109%"}
    ]}
  ]
}
